Where “and” joins values, the source holds several entries; their conditions need not be identical. Identical values can stand only once. Results filed as inconclusive are left out. The source holds several records for some structures; these can differ, active in one and inactive in another. Calls of active or inactive are those of the source. The call rests on the fitted dose curve; in most records, active means well fitted curve in the direction sought with a large enough effect in the repeat runs; inconclusive means weak or mixed curves; inactive means no such curve, though single readings can be large; an effect the other way counts as inactive or inconclusive.

Assay [1] is described as follows: Human pregnane X receptor (PXR) small molecule agonists, qHTS cell viability counter screen (AID 1346977). Further: nearly all actives have a fitted effect of over 50% in size. In short, it runs like this:
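Measures live-cell protease fluorescence (CellTiter-Fluor) in PXR-Luc HepG2 cells treated 24hr with compounds at 37C. Cells had 5hr to attach before pin transfer of DMSO solutions.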
Background: Quantitative high-throughput screening tests each substance at several concentrations.

Assay [2] can be described thus: Caspase-3/7 induction in HepG2 cells by small molecules, qHTS assay (AID 1346978). Further: nearly all actives have a fitted effect of over 15% in size. In short, it runs like this: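 Wild-type HepG2 cells, 2,000/well, settled 5 hr at 37 C and 5% CO2, then compound-treated for 17 hr; caspase-3/7 activity read by luminescent Caspase-Glo 3/7 after 30 min at room temperature.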
Assay [3] can be described thus: Caspase-3/7 induction in CHO-K1 cells by small molecules, qHTS cell viability counter screen (AID 1346979). Further: nearly all actives have a fitted effect of over 35% in size. Further: potency means the concentration at half of the fitted maximal effect. In short, it runs like this:
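In the same wells as the caspase read, viability of compound-treated wild-type CHO-K1 cells was assessed using CellTiter-Fluor, added after 16hr at 37C and measured by fluorescence following 1hr further incubation.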

Assay [4] can be described thus: Caspase-3/7 induction in HepG2 cells by small molecules, qHTS cell viability counter screen (AID 1346981). Further: nearly all actives have a fitted effect of over 30% in size. Further: potency means the concentration at half of the fitted maximal effect. In short, it runs like this: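 HepG2, WT, 2,000 cells/well; 5 hr pre-incubation 37 C/5% CO2; compound pin-transferred from DMSO; 16 hr exposure; CellTiter-Fluor, 1 hr; fluorescence read.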
Assay [5] deals with Nuclear receptor subfamily 1 group I member 2 (Homo sapiens) (UniProt O75469). Nature of the assay: Human pregnane X receptor (PXR) small molecule agonists, qHTS assay (AID 1346982). Further: nearly all actives have a fitted effect of over 35% in size. Further: potency means the concentration at half of the fitted maximal effect. In short, it runs like this: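 Luciferase signal from ONE-Glo (30 min, room temperature) measured activation of hPXR-driven CYP3A4 reporter expression in PXR-Luc HepG2 cells treated with compounds for 24 hr at 37 C.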

The target in assay [6] is Cytochrome P450 2D6 (Homo sapiens) (UniProt P10635). Nature of the assay: Cytochrome P450 Family 2 Subfamily D Member 6 (CYP2D6) small molecule antagonists: luciferase reporter qHTS assay (AID 1671196). Further: nearly all actives have a fitted effect of over 50% in size. Further: potency means the concentration at half of the fitted maximal effect. In short, it runs like this: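 Read-out is luminescence from luciferin formed by CYP2D6 turnover of a proluciferin substrate, recorded as relative luminescence units. Reactions ran 1 h at room temperature after NADPH regeneration solution was added.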
On the technique in general: A reporter such as luciferase makes a cellular process visible.

The target of assay [7] is Cytochrome P450 2C19 (Homo sapiens) (UniProt P33261). Nature of the assay: Cytochrome P450 Family 2 Subfamily C Member 19 (CYP2C19) small molecule antagonists: luciferase reporter qHTS assay (AID 1671197). Further: nearly all actives have a fitted effect of over 65% in size. Further: potency means the concentration at half of the fitted maximal effect. In short, it runs like this:
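Relative luminescence units recorded 20 min after the detection reagent stopped a 1 h, 37C CYP2C19 reaction on proluciferin substrate, which was started by NADPH regeneration following 10 min room-temperature compound preincubation; ketoconazole positive control.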

For assay [8], the target named is Cytochrome P450 2C9 (Homo sapiens) (UniProt P11712). Nature of the assay: Cytochrome P450 Family 2 Subfamily C Member 9 (CYP2C9) small molecule antagonists: luciferase reporter qHTS assay (AID 1671198). Further: nearly all actives have a fitted effect of over 50% in size. Further: potency means the concentration at half of the fitted maximal effect. In short, it runs like this:
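P450-Glo proluciferin substrate with CYP2C9 enzyme; 10 min RT preincubation, then NADPH regeneration 1 h at 37C; luciferin detection reagent 20 min RT, luminescence in relative luminescence units.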

In assay [9] the target is Cytochrome P450 1A2 (Homo sapiens) (UniProt P05177). Description: Cytochrome P450 Family 1 Subfamily A Member 2 (CYP1A2) small molecule antagonists: luciferase reporter qHTS assay (AID 1671199). Further: nearly all actives have a fitted effect of over 50% in size. Further: potency means the concentration at half of the fitted maximal effect. In short, it runs like this:
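P450-Glo CYP1A2, 1536-well qHTS: enzyme/proluciferin substrate + cpd (DMSO), 10 min RT; NADPH regen, 1 h RT; detection reagent, 20 min; luminescence, RLU.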

In assay [10] the target is Voltage-gated inwardly rectifying potassium channel KCNH2 (Homo sapiens) (UniProt Q12809). Nature of the assay: Human Ether-a-go-go-Related Gene (hERG) channel small molecule antagonists: fluorescence cell-based qHTS assay (AID 1671200). In short, it runs like this: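 Quantitative HTS in hERG-U2OS cells: thallium entry through the channel reports activity, read as continuous 480/540 nm fluorescence over 2 min after stimulus addition.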
In general terms: The hERG channel carries a current that helps repolarise heart muscle cells.

Assay [11] concerns the target Cytochrome P450 3A4 (Homo sapiens) (UniProt P08684). Nature of the assay: Cytochrome P450 Family 3 Subfamily A Member 4 (CYP3A4) small molecule antagonists: luciferase reporter qHTS assay (AID 1671201). Further: nearly all actives have a fitted effect of over 50% in size. Further: potency means the concentration at half of the fitted maximal effect. In short, it runs like this:
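Inhibition of CYP3A4 is measured as loss of light: the enzyme converts a proluciferin substrate to luciferin, detected luminescently. Reaction ran 1 h at room temperature with NADPH regeneration after a 10 min compound preincubation.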

A short description of assay [12]: Caspase-3/7 induction in CHO-K1 cells by small molecules, qHTS assay (AID 1346980). Further: nearly all actives have a fitted effect of over 15% in size. Further: potency means the concentration at half of the fitted maximal effect. In short, it runs like this:
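Wild-type CHO-K1 cells exposed to compounds for 17hr at 37 C, 5% CO2. Caspase-3/7 activity then measured by Caspase-Glo 3/7 luminescence after 30min at room temperature.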

Assay [13] has as its target Nuclear receptor subfamily 1 group I member 2 (Rattus norvegicus) (UniProt Q9R1A7). Nature of the assay: Rat pregnane X receptor (rPXR) activation by small molecules, qHTS assay (AID 1346983). Further: nearly all actives have a fitted effect of over 20% in size. The note with it: rPXR luciferase reporter cells, One-Glo luminescence, 24 h; stronger effect = higher value. In short, it runs like this: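 Cell-based rPXR activation assay: rPXR cells, 2,000 per well, rested 5hr at 37 C, then exposed to compounds in DMSO for 24 hr at 37 C. Luciferase activity read by One-Glo luminescence after 30 min at room temperature.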

Assay [14] addresses Nuclear receptor subfamily 1 group I member 2 (Homo sapiens) (UniProt O75469). Nature of the assay: CYP3A4 induction through human pregnane X receptor (PXR) by small molecules, qHTS assay (AID 1346984). Further: nearly all actives have a fitted effect of over 40% in size. In short, it runs like this:
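Luminescence readout: luciferase signal after One-Glo (30 min, room temperature), following 3 h at 37C with 3uM final Luciferin-IPA P450 substrate. Cells were DPX-2 (HepG2, PXR/CYP3A4-luc co-transfected) dosed for 24 h.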

The target is the same in assay [15]. Description: Human pregnane X receptor (PXR) activation by small molecules, qHTS assay (AID 1346985). Further: nearly all actives have a fitted effect of over 40% in size. In short, it runs like this:
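DPX-2 cells (HepG2 co-transfected with a PXR response element and a CYP3A4-promoter luciferase construct) were seeded at 2,000 per well, rested 5 hr at 37C, then exposed to DMSO-dissolved compounds for 24 hr. Activation was read as luciferase luminescence.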
On the % scale 0 is the no-effect control and ±100 the full control effect.

Voltage-gated inwardly rectifying potassium channel KCNH2 (Homo sapiens), sequence (Q12809 whole entry, looked up): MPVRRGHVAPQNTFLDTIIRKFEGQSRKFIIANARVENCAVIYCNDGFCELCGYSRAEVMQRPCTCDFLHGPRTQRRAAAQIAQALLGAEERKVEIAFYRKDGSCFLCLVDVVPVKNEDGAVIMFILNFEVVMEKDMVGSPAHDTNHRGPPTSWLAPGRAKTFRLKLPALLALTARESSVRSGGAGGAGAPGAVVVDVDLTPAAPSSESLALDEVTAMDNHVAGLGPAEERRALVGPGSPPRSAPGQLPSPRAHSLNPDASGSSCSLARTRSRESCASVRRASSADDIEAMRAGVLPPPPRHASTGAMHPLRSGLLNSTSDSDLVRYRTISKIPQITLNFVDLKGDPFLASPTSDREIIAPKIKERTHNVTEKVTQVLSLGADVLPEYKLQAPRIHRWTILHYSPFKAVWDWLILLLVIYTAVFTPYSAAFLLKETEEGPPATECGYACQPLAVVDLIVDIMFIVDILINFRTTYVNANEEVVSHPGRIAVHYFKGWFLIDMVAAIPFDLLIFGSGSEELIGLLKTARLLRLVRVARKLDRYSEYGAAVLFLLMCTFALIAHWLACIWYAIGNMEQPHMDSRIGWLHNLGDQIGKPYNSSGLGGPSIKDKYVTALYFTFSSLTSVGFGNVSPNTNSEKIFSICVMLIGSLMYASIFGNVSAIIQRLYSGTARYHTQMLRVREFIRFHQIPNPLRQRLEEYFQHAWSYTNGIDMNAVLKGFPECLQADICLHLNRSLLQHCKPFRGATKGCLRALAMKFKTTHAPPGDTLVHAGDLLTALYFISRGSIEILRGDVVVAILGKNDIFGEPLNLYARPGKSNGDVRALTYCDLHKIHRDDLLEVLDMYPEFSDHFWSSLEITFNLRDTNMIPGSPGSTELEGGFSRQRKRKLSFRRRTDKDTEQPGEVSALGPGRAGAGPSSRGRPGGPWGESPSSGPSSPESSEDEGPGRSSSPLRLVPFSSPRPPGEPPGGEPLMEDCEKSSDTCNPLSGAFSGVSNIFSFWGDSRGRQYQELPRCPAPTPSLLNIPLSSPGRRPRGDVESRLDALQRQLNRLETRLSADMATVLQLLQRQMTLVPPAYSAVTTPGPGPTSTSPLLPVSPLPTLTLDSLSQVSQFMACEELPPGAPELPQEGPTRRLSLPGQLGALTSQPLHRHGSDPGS
Cytochrome P450 2D6 (Homo sapiens), sequence (P10635 whole entry, looked up): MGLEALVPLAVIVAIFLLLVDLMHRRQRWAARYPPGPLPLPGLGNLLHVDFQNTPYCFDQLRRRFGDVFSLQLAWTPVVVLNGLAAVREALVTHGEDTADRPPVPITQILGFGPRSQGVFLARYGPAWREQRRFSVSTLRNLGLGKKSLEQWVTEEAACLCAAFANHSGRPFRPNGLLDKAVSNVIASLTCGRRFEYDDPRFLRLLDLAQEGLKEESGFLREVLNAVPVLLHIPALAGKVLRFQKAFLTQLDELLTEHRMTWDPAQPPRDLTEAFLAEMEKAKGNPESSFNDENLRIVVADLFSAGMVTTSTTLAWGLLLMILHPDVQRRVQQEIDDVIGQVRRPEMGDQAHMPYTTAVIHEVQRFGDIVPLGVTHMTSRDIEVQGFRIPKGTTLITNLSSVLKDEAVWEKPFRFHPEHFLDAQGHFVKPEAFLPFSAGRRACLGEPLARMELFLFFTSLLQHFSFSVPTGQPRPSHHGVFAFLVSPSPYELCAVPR
Nuclear receptor subfamily 1 group I member 2 (Homo sapiens), sequence (O75469 whole entry, looked up): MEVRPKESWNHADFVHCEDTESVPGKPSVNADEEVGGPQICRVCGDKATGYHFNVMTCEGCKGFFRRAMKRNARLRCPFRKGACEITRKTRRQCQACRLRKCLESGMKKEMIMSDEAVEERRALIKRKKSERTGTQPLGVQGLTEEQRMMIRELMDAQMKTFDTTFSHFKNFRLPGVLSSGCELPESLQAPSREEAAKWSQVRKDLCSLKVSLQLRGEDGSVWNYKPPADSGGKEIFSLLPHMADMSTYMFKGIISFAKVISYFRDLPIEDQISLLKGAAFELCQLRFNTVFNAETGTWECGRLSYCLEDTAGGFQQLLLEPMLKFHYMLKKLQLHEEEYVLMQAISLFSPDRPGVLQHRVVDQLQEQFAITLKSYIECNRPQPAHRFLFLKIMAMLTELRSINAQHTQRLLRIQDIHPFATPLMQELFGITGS
Cytochrome P450 1A2 (Homo sapiens), sequence (P05177 whole entry, looked up): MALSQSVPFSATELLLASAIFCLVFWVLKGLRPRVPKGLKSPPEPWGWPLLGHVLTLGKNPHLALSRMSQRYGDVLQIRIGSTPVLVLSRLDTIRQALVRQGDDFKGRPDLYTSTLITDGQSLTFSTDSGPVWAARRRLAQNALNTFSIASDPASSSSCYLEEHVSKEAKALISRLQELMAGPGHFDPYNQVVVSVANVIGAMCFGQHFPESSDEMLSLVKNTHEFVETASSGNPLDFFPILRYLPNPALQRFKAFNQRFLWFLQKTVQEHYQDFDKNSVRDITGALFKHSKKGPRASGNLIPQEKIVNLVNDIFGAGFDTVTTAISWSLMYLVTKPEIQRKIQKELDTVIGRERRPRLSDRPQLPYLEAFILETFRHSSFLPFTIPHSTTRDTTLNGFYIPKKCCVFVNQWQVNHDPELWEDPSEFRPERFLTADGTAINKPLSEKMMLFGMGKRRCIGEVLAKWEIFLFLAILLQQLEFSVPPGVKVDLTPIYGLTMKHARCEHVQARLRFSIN
Cytochrome P450 2C19 (Homo sapiens), sequence (P33261 whole entry, looked up): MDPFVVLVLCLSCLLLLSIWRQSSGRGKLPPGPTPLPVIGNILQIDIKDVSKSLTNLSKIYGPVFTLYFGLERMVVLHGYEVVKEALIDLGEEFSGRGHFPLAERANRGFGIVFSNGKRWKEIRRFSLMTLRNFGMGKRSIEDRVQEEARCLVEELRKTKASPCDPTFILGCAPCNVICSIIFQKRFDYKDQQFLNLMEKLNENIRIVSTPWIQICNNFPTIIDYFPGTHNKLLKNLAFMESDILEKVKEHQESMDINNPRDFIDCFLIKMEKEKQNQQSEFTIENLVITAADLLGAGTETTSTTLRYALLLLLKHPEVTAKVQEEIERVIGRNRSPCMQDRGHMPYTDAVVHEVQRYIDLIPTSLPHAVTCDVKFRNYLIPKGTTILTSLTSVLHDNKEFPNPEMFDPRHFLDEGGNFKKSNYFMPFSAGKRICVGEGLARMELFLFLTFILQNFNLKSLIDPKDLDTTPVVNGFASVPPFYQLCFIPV
Cytochrome P450 3A4 (Homo sapiens), sequence (P08684 whole entry, looked up): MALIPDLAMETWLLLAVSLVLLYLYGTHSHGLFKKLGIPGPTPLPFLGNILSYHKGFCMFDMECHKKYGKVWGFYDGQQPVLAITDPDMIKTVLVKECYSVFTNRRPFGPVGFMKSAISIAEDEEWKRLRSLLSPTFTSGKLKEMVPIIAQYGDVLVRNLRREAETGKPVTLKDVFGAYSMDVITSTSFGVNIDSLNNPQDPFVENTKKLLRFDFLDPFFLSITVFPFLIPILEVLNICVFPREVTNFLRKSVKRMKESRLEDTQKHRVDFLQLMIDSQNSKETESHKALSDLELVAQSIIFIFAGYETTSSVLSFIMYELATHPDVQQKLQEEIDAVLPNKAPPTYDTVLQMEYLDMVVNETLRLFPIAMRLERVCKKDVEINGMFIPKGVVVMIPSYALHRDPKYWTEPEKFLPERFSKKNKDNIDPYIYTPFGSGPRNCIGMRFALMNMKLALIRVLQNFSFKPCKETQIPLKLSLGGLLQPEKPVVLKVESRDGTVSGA
Cytochrome P450 2C9 (Homo sapiens), sequence (P11712 whole entry, looked up): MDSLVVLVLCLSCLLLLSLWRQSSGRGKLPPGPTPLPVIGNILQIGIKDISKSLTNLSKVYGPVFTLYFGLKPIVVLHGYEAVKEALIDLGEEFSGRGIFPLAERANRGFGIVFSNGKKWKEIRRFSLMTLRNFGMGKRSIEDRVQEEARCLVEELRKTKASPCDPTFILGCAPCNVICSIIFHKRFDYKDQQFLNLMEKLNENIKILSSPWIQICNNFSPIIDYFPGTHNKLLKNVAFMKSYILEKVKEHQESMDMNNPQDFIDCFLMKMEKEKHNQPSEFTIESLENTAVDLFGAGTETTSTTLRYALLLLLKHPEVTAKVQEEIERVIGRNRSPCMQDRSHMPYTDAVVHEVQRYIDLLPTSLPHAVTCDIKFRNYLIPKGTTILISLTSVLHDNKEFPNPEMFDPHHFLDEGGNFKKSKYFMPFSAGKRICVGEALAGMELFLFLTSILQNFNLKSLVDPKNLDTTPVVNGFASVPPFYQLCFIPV
Nuclear receptor subfamily 1 group I member 2 (Rattus norvegicus), sequence (Q9R1A7 whole entry, looked up): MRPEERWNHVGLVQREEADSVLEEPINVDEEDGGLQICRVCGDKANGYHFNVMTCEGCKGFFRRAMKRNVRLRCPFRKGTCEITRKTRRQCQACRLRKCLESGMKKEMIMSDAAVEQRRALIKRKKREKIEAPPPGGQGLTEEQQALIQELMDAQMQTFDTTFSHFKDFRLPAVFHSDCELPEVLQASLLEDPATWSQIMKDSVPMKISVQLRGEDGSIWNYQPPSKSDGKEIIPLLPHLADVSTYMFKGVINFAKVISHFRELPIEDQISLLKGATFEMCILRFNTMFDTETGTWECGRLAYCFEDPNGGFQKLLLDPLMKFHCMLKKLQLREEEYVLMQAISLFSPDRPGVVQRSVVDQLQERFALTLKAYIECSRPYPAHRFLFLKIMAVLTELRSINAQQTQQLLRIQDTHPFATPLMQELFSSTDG

Regarding `O=C(Cl)c1ccc(C(=O)Cl)cc1`, the Potency entry in assay [1], in [2], in assay [3], in assay [4], in assay [5] and in [6] was “inactive” in each case. The Potency result in assay [7], in [8], in assay [10] and in [11] was “inactive” throughout. Further, the Potency result in assay [9] is “inactive and 63.3 µM (active)”.
For `C[Si](C)(C)N[Si](C)(C)C`, the Potency result in [1], in assay [2], in assay [3], in assay [4], in [6] and in assay [7] was “inactive” in each case. Besides, the Potency result in assay [8], in [9], in assay [10] and in assay [11] was “inactive” in each case. Moreover, the Potency in [5] is 60.6 µM (active) and inactive.
For the compound `O=C1OC(=O)c2c(Cl)c(Cl)c(Cl)c(Cl)c21`, the Potency entry in assay [1], in assay [2], in assay [3], in assay [4], in [5] and in assay [6] was “inactive” throughout. In addition, the Potency entry in assay [8], in [9], in assay [10] and in [11] was “inactive” in each case.
With `O=c1n(CCCN2CCN(c3cccc(Cl)c3)CC2)nc2ccccn12`, the Potency entry in assay [2], in assay [3], in [12] and in assay [4] was “inactive” in each case. Also, in assay [13], the max activation was -1.08% (inactive).
On to `Cc1ccccc1C=O`, for which the Potency result in [2], in assay [3], in assay [12], in assay [4], in assay [5] and in assay [6] was “inactive” throughout. The Potency result in [7], in assay [8], in assay [9], in assay [10] and in [11] was “inactive” each time.
On to `CC(=O)OC(C)(C)C1CC=C(C)CC1` (stereo not drawn), for which the Potency result in assay [2], in [3], in assay [4], in assay [5], in assay [6] and in assay [9] was “inactive” throughout. Moreover, the Potency entry in assay [10] was “inactive”. The Potency was 35.6 µM (active) in assay [7]; 39.9 µM (active) in assay [8]; “inactive and 31.7 µM (active)” in assay [11].
As for `CC(=O)c1nccs1`, the Potency entry in assay [2], in [3], in assay [4], in [5], in assay [6] and in assay [10] was “inactive” throughout. Further, the Potency entry in assay [11] is “inactive”. Besides, the Potency in assay [7] is 26.1 µM (active) and inactive; in assay [8] it was 32.8 µM (active) and inactive.
On to `Cc1ccc(Cl)cc1`, for which the Potency entry in assay [2], in assay [3], in [12], in assay [4], in assay [5] and in assay [7] was “inactive” in each case. Moreover, the Potency result in assay [9], in [10] and in assay [11] was “inactive” in each case. The Potency was 33.5 µM (active) and inactive in assay [6]; 63.3 µM (active) in [8].
In the case of `CC(=O)OC/C=C(\C)CCC=C(C)C`, the Potency result in assay [2], in assay [3], in assay [12], in assay [4], in assay [5] and in assay [6] was “inactive” throughout. The Potency entry in assay [9] and in [10] was “inactive” throughout. Moreover, the Potency result in [7] is “inactive and 39.9 µM (active)”; in assay [8], “inactive and 39.9 µM (active)”; in [11], “inactive and 31.7 µM (active)”.
As to `O=C1O[C@H]([C@H](O)CO)C(O)=C1O`, the Potency result in assay [2], in assay [3], in [12], in [4], in assay [5] and in assay [6] was “inactive” each time. Besides, the Potency entry in [7], in assay [8], in assay [9], in [10] and in [11] was “inactive” throughout.
As for `Oc1ccc(Cc2ccccc2O)cc1`, the Potency result in [2], in assay [3], in [12], in [4], in assay [6] and in assay [9] was “inactive” in each case. Besides, the Potency result in [10] and in [11] was “inactive” throughout. Also, the Potency in assay [5] was 61.9 µM (active); in assay [7], 36 µM (active) and 39.9 µM (active).
Regarding `COc1ccccc1[N+](=O)[O-]`, the Potency result in assay [2], in assay [3], in assay [12], in assay [4], in [5] and in assay [6] was “inactive” in each case. Further, the Potency entry in assay [8], in assay [10] and in assay [11] was “inactive” in each case. For the same compound, in assay [7], the Potency entry was “inactive and 35.6 µM (active)”.
On to `CO[Si](CCCNCCN)(OC)OC`, for which the Potency result in [2], in [6], in assay [7], in assay [8], in [10] and in assay [11] was “inactive” throughout. Further, the Potency in assay [3] was 5.53 µM (active) and inactive; in assay [12], 27.7 µM (active) and inactive; in assay [4], 62 µM (active) and inactive; in assay [5], 13.9 µM (active) and inactive.
Regarding `Cc1ccccc1Cl`, the Potency entry in [2], in [3], in assay [4], in assay [5], in assay [6] and in [7] was “inactive” in each case. Further, the Potency result in [9], in assay [10] and in assay [11] was “inactive” each time.
Consider `CN1Cc2c(N)cccc2C(c2ccccc2)C1` (stereo not drawn), for which the Potency entry in [2], in assay [3], in assay [4], in assay [5], in assay [14] and in assay [7] was “inactive” each time. The Potency entry in assay [8], in assay [9], in assay [10] and in [11] was “inactive” throughout. Moreover, in assay [13], the max activation is -2.53% (inactive). Besides, the compound was called inactive in [15]. Besides, in [6], the Potency is 5.03 µM (active) and 12.3 µM (active).
On to `CCCOCC(C)O` (stereo not drawn), for which the Potency entry in [2], in [3], in [12], in [4], in [5] and in assay [6] was “inactive” each time. Moreover, the Potency entry in assay [7], in assay [8], in assay [9], in [10] and in assay [11] was “inactive” throughout.
In the case of `C=C(C)CC(C)(C)C`, the Potency entry in assay [2], in assay [3], in [12], in assay [4], in assay [5] and in assay [6] was “inactive” throughout. Further, the Potency entry in [7], in [8], in [9], in [10] and in [11] was “inactive” each time.
Take `C=C1C[C@]23C[C@@]1(O)CC[C@H]2[C@@]12C=C[C@H](O)[C@@](C)(C(=O)O1)[C@H]2[C@@H]3C(=O)O`: the Potency entry in [2], in assay [3], in assay [12], in assay [4] and in assay [10] was “inactive” throughout.
On to `Cc1ncc(CO)c(CO)c1O`, for which the Potency entry in assay [2], in assay [3], in assay [4], in assay [5], in [6] and in assay [7] was “inactive” throughout. Also, the Potency entry in assay [9], in assay [10] and in assay [11] was “inactive” each time.
As for `Cc1ccc(C(C)C)cc1`, the Potency result in [2], in assay [3], in [4], in [5], in [6] and in assay [7] was “inactive” throughout. For the same compound, the Potency result in assay [8], in assay [9], in assay [10] and in [11] was “inactive” each time.
